The record followed here is the supplement of paper PMC12645437, “Orthogonal IMiD-Degron Pairs Induce Selective Protein Degradation in Cells” (ACS Chemical Biology, 2025).

Over roughly 8,300 sequences, “log2 fold change of degron read counts, EGFP-low vs EGFP+ sorted cells (limma voom), compound-induced degradation” has its median near -1.1; the highest 2% begin near 3.2. The entries come from a sample that favours the highest values as a whole.

The assay addresses T1, CRBN, Q96SW2.
T1 chain: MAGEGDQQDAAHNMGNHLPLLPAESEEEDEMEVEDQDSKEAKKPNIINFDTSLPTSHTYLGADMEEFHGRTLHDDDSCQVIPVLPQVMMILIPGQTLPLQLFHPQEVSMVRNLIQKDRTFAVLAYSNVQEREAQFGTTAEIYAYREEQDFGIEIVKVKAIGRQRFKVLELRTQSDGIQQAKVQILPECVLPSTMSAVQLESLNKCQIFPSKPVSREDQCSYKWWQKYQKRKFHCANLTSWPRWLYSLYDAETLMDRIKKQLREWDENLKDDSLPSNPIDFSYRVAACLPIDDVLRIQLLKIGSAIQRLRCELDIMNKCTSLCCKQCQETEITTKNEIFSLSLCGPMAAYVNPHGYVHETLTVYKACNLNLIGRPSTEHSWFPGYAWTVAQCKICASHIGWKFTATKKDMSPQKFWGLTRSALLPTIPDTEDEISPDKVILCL
As to the kind of experiment: log2 fold change of degron read counts, EGFP-low vs EGFP+ sorted cells (limma voom), compound-induced degradation; higher = more compound-induced degradation of the degron-EGFP fusion; degrons are variants of IKZF1/3 zinc finger 2; compound dose not given here. To be noted: Jurkat, 18 h.

Where [1] appears, read: compound: compound 19 (5-tert-butyl-thalidomide).
[2] abbreviates: compound: compound 22 (5-morpholino-thalidomide).
[3] abbreviates: compound: compound 33 (diphenyl IMiD analogue).
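Note: pooled lentiviral library of zinc finger degron-EGFP fusions in mCherry-positive Jurkat cells, FACS-sorted after compound exposure, with degron abundance counted by next-generation sequencing.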

As to FNCEICGAAFTQKGNLLRHIKL [46F_47N_49E_50I_52G_53A_54A_55F_67L_, Q9UKT9], the “log2 fold change of degron read counts” value reads like this: under setting [1], 3.08; under setting [2], 1.75; under setting [3], 0.0717; (compound: thalidomide) 0.718.

For FSCEICGAAFTQKGNLLRHIKL [46F_47S_49E_50I_52G_53A_54A_55F_67L_, Q9UKT9], the “log2 fold change of degron read counts” value worked out at 3.56 under setting [1], 2.95 under setting [2], 2.24 under setting [3] and 2.15 (compound: thalidomide).

For FTCEICGAAFTQKGNLLRHIKL [46F_47T_49E_50I_52G_53A_54A_55F_67L_, Q9UKT9], the “log2 fold change of degron read counts” value worked out at 3.16 under setting [1], 3.21 under setting [2], 2.33 under setting [3] and 3.02 (compound: thalidomide).

Turning to FKCEICGAAFTQKGNLLRHIKL [46F_47K_49E_50I_52G_53A_54A_55F_67L_, Q9UKT9], the “log2 fold change of degron read counts” value is, setting by setting: under setting [1], 2.15; under setting [2], -0.809; under setting [3], -1.83; (compound: thalidomide) 0.606.

Take FCCEICGAAFTQKGNLLRHIKL [46F_47C_49E_50I_52G_53A_54A_55F_67L_, Q9UKT9]: the “log2 fold change of degron read counts” value turned out to be 3.72 under setting [1], 3.1 under setting [2], 2.29 under setting [3] and 2.46 (compound: thalidomide).

Take FACNVCGAMFTQKGNLLRHIKL [46F_47A_49N_50V_52G_53A_54M_55F_67L_, Q9UKT9]: the “log2 fold change of degron read counts” value under setting [1] came out at 0.511, the “log2 fold change of degron read counts” value under setting [2] is -0.724, the “log2 fold change of degron read counts” value under setting [3] was -0.968 and the “log2 fold change of degron read counts” value (compound: thalidomide) is -1.44.

Turning to FFCDQCGAAFTQKGNLLRHIKL [46F_47F_49D_50Q_52G_53A_54A_55F_67L_, Q9UKT9], the “log2 fold change of degron read counts” value reads like this: under setting [1], 0.0639; under setting [2], -0.343; under setting [3], -0.617; (compound: thalidomide) -2.46.

For the sequence LCCEICGFVCTQKGNLLRHIKL [46L_47C_49E_50I_52G_53F_54V_55C_67L_, Q9UKT9], the “log2 fold change of degron read counts” value reads like this: under setting [1], 0.511; under setting [2], 0.955; under setting [3], 1.53; (compound: thalidomide) 1.13.

In the case of LFCEICGFVCTQKGNLLRHIKL [46L_47F_49E_50I_52G_53F_54V_55C_67L_, Q9UKT9], the “log2 fold change of degron read counts” value under setting [1] was 3.27, the “log2 fold change of degron read counts” value under setting [2] is 3.45, the “log2 fold change of degron read counts” value under setting [3] was found to be 1.38 and the “log2 fold change of degron read counts” value (compound: thalidomide) was 1.31.

In the case of LWCEICGFVCTQKGNLLRHIKL [46L_47W_49E_50I_52G_53F_54V_55C_67L_, Q9UKT9], the “log2 fold change of degron read counts” value under setting [1] was 2.88, the “log2 fold change of degron read counts” value under setting [2] came out at 3.17, the “log2 fold change of degron read counts” value under setting [3] was 2.26 and the “log2 fold change of degron read counts” value (compound: thalidomide) worked out at 0.659.

On to LYCEICGFVCTQKGNLLRHIKL [46L_47Y_49E_50I_52G_53F_54V_55C_67L_, Q9UKT9], for which the “log2 fold change of degron read counts” value is 3.3 under setting [1], 3.29 under setting [2], 2.43 under setting [3] and 0.954 (compound: thalidomide).

For LKCEICGFVCTQKGNLLRHIKL [46L_47K_49E_50I_52G_53F_54V_55C_67L_, Q9UKT9], the “log2 fold change of degron read counts” value is, setting by setting: under setting [1], -1.72; under setting [2], -2.04; under setting [3], -2.48; (compound: thalidomide) -0.691.

As for LQCEICGFVCTQKGNLLRHIKL [46L_47Q_49E_50I_52G_53F_54V_55C_67L_, Q9UKT9], the “log2 fold change of degron read counts” value is, setting by setting: under setting [1], -0.0768; under setting [2], 1.31; under setting [3], 1.38; (compound: thalidomide) 3.4.

As for LLCEICGFVCTQKGNLLRHIKL [46L_47L_49E_50I_52G_53F_54V_55C_67L_, Q9UKT9], the “log2 fold change of degron read counts” value runs as follows: under setting [1], -0.934; under setting [2], -1.38; under setting [3], 0.0357; (compound: thalidomide) 1.04.

Regarding LSCEICGFVCTQKGNLLRHIKL [46L_47S_49E_50I_52G_53F_54V_55C_67L_, Q9UKT9], the “log2 fold change of degron read counts” value is 1.2 under setting [1], 1.38 under setting [2], 0.553 under setting [3] and 0.403 (compound: thalidomide).

With LACEICGFVCTQKGNLLRHIKL [46L_47A_49E_50I_52G_53F_54V_55C_67L_, Q9UKT9], the “log2 fold change of degron read counts” value was 2.04 under setting [1], 1.25 under setting [2], -0.215 under setting [3] and -0.0645 (compound: thalidomide).

FCCDVCGACFTQKGNLLRHIKL [46F_47C_49D_50V_52G_53A_54C_55F_67L_, Q9UKT9]: the “log2 fold change of degron read counts” value by setting is: under setting [1], 0.633; under setting [2], 0.299; under setting [3], 1.47; (compound: thalidomide) -0.594.

As for FWCNQCGAKFTQKGNLLRHIKL [46F_47W_49N_50Q_52G_53A_54K_55F_67L_, Q9UKT9], the “log2 fold change of degron read counts” value is, setting by setting: under setting [1], 0.0883; under setting [2], 0.432; under setting [3], -1.2; (compound: thalidomide) -1.53.

Regarding FTCNQCGRLFTQKGNLLRHIKL [46F_47T_49N_50Q_52G_53R_54L_55F_67L_, Q9UKT9], the “log2 fold change of degron read counts” value under setting [1] was -2.58, the “log2 fold change of degron read counts” value under setting [2] was -2.81, the “log2 fold change of degron read counts” value under setting [3] is -3.15 and the “log2 fold change of degron read counts” value (compound: thalidomide) was -2.31.

FYCPICGRVFTQKGNLLRHIKL [46F_47Y_49P_50I_52G_53R_54V_55F_67L_, Q9UKT9]: the “log2 fold change of degron read counts” value reads like this: under setting [1], -0.29; under setting [2], -0.155; under setting [3], 0.579; (compound: thalidomide) -1.3.

For the sequence FWCNQCGRTFTQKGNLLRHIKL [46F_47W_49N_50Q_52G_53R_54T_55F_67L_, Q9UKT9], the “log2 fold change of degron read counts” value is -1.55 under setting [1], -1.36 under setting [2], -1.37 under setting [3] and -1.45 (compound: thalidomide).

In the case of FVCDQCGAPFTQKGNLLRHIKL [46F_47V_49D_50Q_52G_53A_54P_55F_67L_, Q9UKT9], the “log2 fold change of degron read counts” value was -1.33 under setting [1], 0.669 under setting [2], -0.689 under setting [3] and -0.0169 (compound: thalidomide).

For the sequence FICPICGRVFTQKGNLLRHIKL [46F_47I_49P_50I_52G_53R_54V_55F_67L_, Q9UKT9], the “log2 fold change of degron read counts” value by setting is: under setting [1], -1.47; under setting [2], -0.445; under setting [3], 0.321; (compound: thalidomide) 0.637.

Regarding FGCPICGAWFTQKGNLLRHIKL [46F_47G_49P_50I_52G_53A_54W_55F_67L_, Q9UKT9], the “log2 fold change of degron read counts” value was 1.54 under setting [1], -0.463 under setting [2], 1.47 under setting [3] and -0.0772 (compound: thalidomide).

Turning to FCCEICGRVFTQKGNLLRHIKL [46F_47C_49E_50I_52G_53R_54V_55F_67L_, Q9UKT9], the “log2 fold change of degron read counts” value under setting [1] was -1.06, the “log2 fold change of degron read counts” value under setting [2] is -1.44, the “log2 fold change of degron read counts” value under setting [3] is -0.0327 and the “log2 fold change of degron read counts” value (compound: thalidomide) is -0.334.

Consider FICEICGASFTQKGNLLRHIKL [46F_47I_49E_50I_52G_53A_54S_55F_67L_, Q9UKT9], for which the “log2 fold change of degron read counts” value reads like this: under setting [1], 0.541; under setting [2], 2.73; under setting [3], 2.39; (compound: thalidomide) 2.95.

Turning to FFCEICGASFTQKGNLLRHIKL [46F_47F_49E_50I_52G_53A_54S_55F_67L_, Q9UKT9], the “log2 fold change of degron read counts” value is, setting by setting: under setting [1], 3.6; under setting [2], 3.72; under setting [3], 2.31; (compound: thalidomide) 1.63.

In the case of FACEICGASFTQKGNLLRHIKL [46F_47A_49E_50I_52G_53A_54S_55F_67L_, Q9UKT9], the “log2 fold change of degron read counts” value turned out to be 3.67 under setting [1], 2.8 under setting [2], 0.948 under setting [3] and 1.06 (compound: thalidomide).

With FNCEICGASFTQKGNLLRHIKL [46F_47N_49E_50I_52G_53A_54S_55F_67L_, Q9UKT9], the “log2 fold change of degron read counts” value under setting [1] was 3.43, the “log2 fold change of degron read counts” value under setting [2] came to 1.63, the “log2 fold change of degron read counts” value under setting [3] stood at 0.778 and the “log2 fold change of degron read counts” value (compound: thalidomide) came out at 0.457.

With FTCEICGASFTQKGNLLRHIKL [46F_47T_49E_50I_52G_53A_54S_55F_67L_, Q9UKT9], the “log2 fold change of degron read counts” value under setting [1] is 2.27, the “log2 fold change of degron read counts” value under setting [2] turned out to be 3.03, the “log2 fold change of degron read counts” value under setting [3] was found to be 2.5 and the “log2 fold change of degron read counts” value (compound: thalidomide) is 3.

As to FWCEICGASFTQKGNLLRHIKL [46F_47W_49E_50I_52G_53A_54S_55F_67L_, Q9UKT9], the “log2 fold change of degron read counts” value by setting is: under setting [1], 3.83; under setting [2], 3.81; under setting [3], 2.56; (compound: thalidomide) 1.42.

As to FECEICGASFTQKGNLLRHIKL [46F_47E_49E_50I_52G_53A_54S_55F_67L_, Q9UKT9], the “log2 fold change of degron read counts” value reads like this: under setting [1], 2.12; under setting [2], -0.516; under setting [3], 1.74; (compound: thalidomide) 2.43.

As to FFCEICGHSFTQKGNLLRHIKL [46F_47F_49E_50I_52G_53H_54S_55F_67L_, Q9UKT9], the “log2 fold change of degron read counts” value is, setting by setting: under setting [1], -2.6; under setting [2], -2.19; under setting [3], -2.73; (compound: thalidomide) -2.65.

In the case of FVCEICGASFTQKGNLLRHIKL [46F_47V_49E_50I_52G_53A_54S_55F_67L_, Q9UKT9], the “log2 fold change of degron read counts” value came out at 1.36 under setting [1], 2.28 under setting [2], 1.92 under setting [3] and 3 (compound: thalidomide).

On to FRCEICGASFTQKGNLLRHIKL [46F_47R_49E_50I_52G_53A_54S_55F_67L_, Q9UKT9], for which the “log2 fold change of degron read counts” value was determined as 2.38 under setting [1], 1.52 under setting [2], 2.01 under setting [3] and 2.12 (compound: thalidomide).

Take FLCEICGASFTQKGNLLRHIKL [46F_47L_49E_50I_52G_53A_54S_55F_67L_, Q9UKT9]: the “log2 fold change of degron read counts” value runs as follows: under setting [1], 1.8; under setting [2], -0.0236; under setting [3], 1.14; (compound: thalidomide) 1.42.
